PubChem BioAssay (NCI)
Compounds without any hit were thinned out: in the full panel of roughly 83,000, 20% have a hit.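 Assay: single dose, 48 h. Readout: percent growth (0 = no net growth; negative = cell death). Active: <10.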 Values without a mark were called inactive. Activity calls are given as the source filed them.

What was measured:
Experiment in all cases: NCI-60 one-dose screen, 48 h (100 = growth as untreated, 0 = no growth, -100 = all killed)
Settings in all cases: 10 µM unless noted
EKVX NSCLC = test system: EKVX NSCLC
SN12C renal = test system: SN12C renal
TK-10 renal = test system: TK-10 renal
ACHN renal = test system: ACHN renal
CAKI-1 renal = test system: CAKI-1 renal
A498 renal = test system: A498 renal
CCRF-CEM leukemia = test system: CCRF-CEM leukemia
MOLT-4 leukemia = test system: MOLT-4 leukemia
UO-31 renal = test system: UO-31 renal

CCN(CC)CCCN1C(=O)c2c(c(C)c3c(oc4ccc(OC)cc43)c2C)C1=O showed a growth (EKVX NSCLC) of 105%, a growth (SN12C renal) of 100% and a growth (TK-10 renal) of 110%. The growth (ACHN renal) was 42.8%, the growth (CAKI-1 renal) was 92.6% and the growth (A498 renal) was 99.1%. The growth (CCRF-CEM leukemia) was 93.9% and the growth (MOLT-4 leukemia) was 96.4%.

Clc1ccc(-c2cc(-c3ccccc3)nc(NCCNc3ccnc4cc(Cl)ccc34)n2)cc1 was tested, and the growth (EKVX NSCLC) was 88.4%, the growth (SN12C renal) was -48% (active) and the growth (UO-31 renal) was 36.4%. For the same compound, the growth (TK-10 renal) was 106%, the growth (ACHN renal) was 10.1% and the growth (CAKI-1 renal) was 5.52% (active). The growth (A498 renal) was 53.3%, the growth (CCRF-CEM leukemia) was -2.14% (active) and the growth (MOLT-4 leukemia) was -1.52% (active).

For CCN(CC)CCN1C(=O)c2c(c(C)c3c(oc4ccc(O)cc43)c2C)C1=O, the growth (EKVX NSCLC) was 83.2%, the growth (SN12C renal) was -41.9% (active) and the growth (TK-10 renal) was -13.9% (active). For the same compound, the growth (ACHN renal) was -80.4% (active), the growth (CAKI-1 renal) was -6.73% (active) and the growth (A498 renal) was 91.7%. The growth (CCRF-CEM leukemia) was -14.7% (active) and the growth (MOLT-4 leukemia) was 10.2%.

Work on Cc1cc(Nc2ccc(C(=O)N3CCCC3)cc2)nc(NCCCNc2ccnc3cc(Cl)ccc23)n1 yielded a growth (EKVX NSCLC) of 101%, a growth (SN12C renal) of 85% and a growth (UO-31 renal) of 86.7%. It also gave a growth (TK-10 renal) of 106%, a growth (ACHN renal) of 99% and a growth (CAKI-1 renal) of 99.1%. For the same compound, the growth (A498 renal) was 95.2%, the growth (CCRF-CEM leukemia) was 65.3% and the growth (MOLT-4 leukemia) was 36.9%.

With O=C(Cc1ccc(NC(=O)c2cccc(Cl)c2)cc1)NCc1ccccc1 the growth (EKVX NSCLC) was 72.8%, the growth (SN12C renal) was 58.1% and the growth (UO-31 renal) was 59.9%. The growth (TK-10 renal) was 64.3%, the growth (ACHN renal) was 65% and the growth (CAKI-1 renal) was 52%. For the same compound, the growth (A498 renal) was 42.2%, the growth (CCRF-CEM leukemia) was 22.7% and the growth (MOLT-4 leukemia) was 39.7%.

For CC1=C(C(=O)Nc2ccccc2)C(c2ccc3c(c2)OCO3)NC(=S)N1 (centres undefined), the growth (EKVX NSCLC) was 107%, the growth (SN12C renal) was 104% and the growth (UO-31 renal) was 88.2%. It also gave a growth (TK-10 renal) of 97.8%, a growth (ACHN renal) of 107% and a growth (CAKI-1 renal) of 97.1%. It also gave a growth (A498 renal) of 114%, a growth (CCRF-CEM leukemia) of 115% and a growth (MOLT-4 leukemia) of 112%.

With O=C(N/N=C\c1cccc([N+](=O)[O-])c1)N/N=C/c1cccc([N+](=O)[O-])c1 the growth (EKVX NSCLC) was 98%, the growth (SN12C renal) was 96.8% and the growth (UO-31 renal) was 86.8%. It also gave a growth (TK-10 renal) of 117%, a growth (ACHN renal) of 98.6% and a growth (CAKI-1 renal) of 95.8%. For the same compound, the growth (A498 renal) was 82.3%, the growth (CCRF-CEM leukemia) was 98.7% and the growth (MOLT-4 leukemia) was 106%.

For C=C(C)[C@@H]1CC[C@]2(COC(C)=O)CC[C@]3(C)[C@H](CC[C@@H]4[C@@]5(C)CCCN(C(C)=O)C(C)(C)[C@@H]5CC[C@]43C)[C@@H]12, the growth (EKVX NSCLC) was 90%, the growth (SN12C renal) was 67.5% and the growth (UO-31 renal) was 77%. The growth (TK-10 renal) was 90.3%, the growth (ACHN renal) was 27.9% and the growth (CAKI-1 renal) was 24.3%. The growth (A498 renal) was 108%, the growth (CCRF-CEM leukemia) was 59.9% and the growth (MOLT-4 leukemia) was -9.89% (active).

For COc1ccc(-c2ccc(-c3ccc(C(=N)N)nc3)s2)cc1Cl, the growth (EKVX NSCLC) was 56.4%, the growth (SN12C renal) was -81.7% (active) and the growth (UO-31 renal) was -94.8% (active). For the same compound, the growth (TK-10 renal) was 94.5%, the growth (ACHN renal) was -96.2% (active) and the growth (CAKI-1 renal) was -90.2% (active). The growth (A498 renal) was 88.2%, the growth (CCRF-CEM leukemia) was -49% (active) and the growth (MOLT-4 leukemia) was -49.3% (active).

For CC(C)(C)c1cc(Cl)c(O)c(CNCCO)c1, the growth (EKVX NSCLC) was 101%, the growth (SN12C renal) was 109% and the growth (UO-31 renal) was 99.7%. It also gave a growth (TK-10 renal) of 105%, a growth (ACHN renal) of 110% and a growth (CAKI-1 renal) of 94.1%. For the same compound, the growth (A498 renal) was 89.4%, the growth (CCRF-CEM leukemia) was 110% and the growth (MOLT-4 leukemia) was 115%.

With C[C@H](C(=O)N(CCc1ccc(Cl)c(Cl)c1)Cc1cncs1)[C@@H]1CC[C@H](C[C@H](C)n2cc(CN3CCC(c4ccc(Cl)cc4)CC3)nn2)O1 the growth (EKVX NSCLC) was 95.4%, the growth (SN12C renal) was 97.5% and the growth (UO-31 renal) was 82.2%. For the same compound, the growth (TK-10 renal) was 104%, the growth (ACHN renal) was 102% and the growth (CAKI-1 renal) was 87.9%. The growth (A498 renal) was 108%, the growth (CCRF-CEM leukemia) was 94.3% and the growth (MOLT-4 leukemia) was -70% (active).

Work on C=CC(=O)Nc1ccc(Nc2nccc(-c3ccc(N4CCCC4)c(C#N)c3)n2)cc1 yielded a growth (EKVX NSCLC) of 66.6%, a growth (SN12C renal) of 41.4% and a growth (UO-31 renal) of 21%. For the same compound, the growth (TK-10 renal) was 26.1%, the growth (ACHN renal) was 19.6% and the growth (CAKI-1 renal) was 18.7%. The growth (A498 renal) was -36.9% (active), the growth (CCRF-CEM leukemia) was 16.7% and the growth (MOLT-4 leukemia) was -8.84% (active).

For OCCNCCNC(Cc1ccc(Cl)cc1)c1ccccc1 (centres undefined), the growth (EKVX NSCLC) was 88.5%, the growth (SN12C renal) was 92% and the growth (UO-31 renal) was 64.5%. For the same compound, the growth (TK-10 renal) was 80.8%, the growth (ACHN renal) was 95.9% and the growth (CAKI-1 renal) was 84.3%. It also gave a growth (A498 renal) of 90.1%, a growth (CCRF-CEM leukemia) of 85.4% and a growth (MOLT-4 leukemia) of 86.4%.

Compound COc1ccc(-c2nc(/C=C3\C(=O)N(C)c4ccccc43)c3ccccn23)cc1 has a growth (EKVX NSCLC) of 113%, a growth (SN12C renal) of 82.3% and a growth (UO-31 renal) of 69.3%. For the same compound, the growth (TK-10 renal) was 60.1%, the growth (ACHN renal) was 64.5% and the growth (CAKI-1 renal) was 94.1%. The growth (A498 renal) was 103%, the growth (CCRF-CEM leukemia) was 71.7% and the growth (MOLT-4 leukemia) was 95.7%.

In the case of O=C1/C(=C/c2ccccc2F)CN(C(=O)C(Cl)Cl)C/C1=C\c1ccccc1F, the growth (EKVX NSCLC) is reported as -8.07% (active), the growth (SN12C renal) is reported as -79.9% (active) and the growth (UO-31 renal) is reported as -92% (active). The growth (TK-10 renal) was -39.7% (active), the growth (ACHN renal) was -100% (active) and the growth (CAKI-1 renal) was -43.2% (active). The growth (A498 renal) was -62.5% (active), the growth (CCRF-CEM leukemia) was 1.7% (active) and the growth (MOLT-4 leukemia) was -10.7% (active).

In the case of CC1(C)[C@@H](O[C@@H]2OC[C@@H](O[C@@H]3O[C@H](CO)[C@@H](O)[C@H](O)[C@H]3O[C@@H]3OC[C@@H](O)[C@H](O)[C@H]3O)[C@H](O)[C@H]2O[C@@H]2O[C@H](CO)[C@@H](O)[C@H](O)[C@H]2O)CC[C@]2(C)[C@H]3CC[C@]45OC[C@@]6(CC[C@](C)(C=O)C[C@H]64)[C@H](O)C[C@@]5(C)[C@]3(C)CC[C@@H]12, the growth (EKVX NSCLC) is reported as -65.4% (active), the growth (SN12C renal) is reported as -72.6% (active) and the growth (UO-31 renal) is reported as -88.7% (active). For the same compound, the growth (TK-10 renal) was -92.2% (active), the growth (ACHN renal) was -93.7% (active) and the growth (CAKI-1 renal) was -91.5% (active). The growth (A498 renal) was -89.9% (active), the growth (CCRF-CEM leukemia) was -40.9% (active) and the growth (MOLT-4 leukemia) was -53.5% (active).

Cc1nc2cc(O)c(O)cc2cc1Oc1ccc(NC(=O)Nc2ccc(Cl)c(Cl)c2)cc1 gave a growth (EKVX NSCLC) of 98.5%, a growth (SN12C renal) of 85.6% and a growth (UO-31 renal) of 58.6%. It also gave a growth (TK-10 renal) of 85.3%, a growth (ACHN renal) of 39% and a growth (CAKI-1 renal) of 27.3%. It also gave a growth (A498 renal) of 118% and a growth (CCRF-CEM leukemia) of 19.9%.

Compound Nc1nc(N)c(N=Nc2ccccc2)c(-c2ccccc2)n1 has a growth (EKVX NSCLC) of 51.3%, a growth (SN12C renal) of 56% and a growth (UO-31 renal) of 36%. For the same compound, the growth (TK-10 renal) was 55.1%, the growth (ACHN renal) was 60.4% and the growth (CAKI-1 renal) was 45.3%. The growth (A498 renal) was 31%, the growth (CCRF-CEM leukemia) was 52.6% and the growth (MOLT-4 leukemia) was 46.6%.

Work on COc1ccc(/C(C)=C(/c2ccc(OCCCN(C)C)cc2)c2ccc(OC(=O)c3ccccc3)cc2)cc1 yielded a growth (EKVX NSCLC) of 74.5%, a growth (SN12C renal) of 79.1% and a growth (UO-31 renal) of 45.1%. It also gave a growth (TK-10 renal) of 87.8%, a growth (ACHN renal) of 111% and a growth (CAKI-1 renal) of 89.7%. The growth (A498 renal) was 91.5%, the growth (CCRF-CEM leukemia) was 64.3% and the growth (MOLT-4 leukemia) was 54.2%.

With CN(CCC(=O)c1ccccc1)CCC(=O)c1ccccc1 the growth (EKVX NSCLC) was 103%, the growth (SN12C renal) was 82.5% and the growth (UO-31 renal) was 77.1%. The growth (TK-10 renal) was 88.8%, the growth (ACHN renal) was 107% and the growth (CAKI-1 renal) was 90.7%. It also gave a growth (A498 renal) of 78.9%, a growth (CCRF-CEM leukemia) of 80.6% and a growth (MOLT-4 leukemia) of 94.5%.

For O=S1(=O)C=C(c2ccccc2)C(c2ccccc2)=C1, the growth (EKVX NSCLC) was 90.1%, the growth (SN12C renal) was 12.8% and the growth (UO-31 renal) was -6.37% (active). For the same compound, the growth (TK-10 renal) was -37.1% (active), the growth (ACHN renal) was -47.4% (active) and the growth (CAKI-1 renal) was -15.6% (active). For the same compound, the growth (A498 renal) was 79.5%, the growth (CCRF-CEM leukemia) was 2.77% (active) and the growth (MOLT-4 leukemia) was 1.8% (active).

C/C(=N\O)[C@@H]1CC[C@]2(CO)CC[C@]3(C)[C@H](CC[C@@H]4[C@@]5(C)CCCNC(C)(C)[C@@H]5CC[C@]43C)[C@@H]12 was tested, and the growth (SN12C renal) was 85.4%, the growth (UO-31 renal) was 69.3% and the growth (TK-10 renal) was 109%. The growth (ACHN renal) was 98.6%, the growth (CAKI-1 renal) was 79.4% and the growth (A498 renal) was 107%. The growth (CCRF-CEM leukemia) was 58.9% and the growth (MOLT-4 leukemia) was 33.3%.
